Data as given in PubChem BioAssay AID1259354 (Paczesny and Yang Labs, IUPUI and University of Michigan, 2018).
Several values for one entry are separate records, joined by “and”; a condition that tells them apart may be missing. Equal values may be shown once. The whole screen tested about 78,000 compounds, of which about 1,800 (2.3%) were called active. Another 27% or so got no clear call; they are omitted. Cut-off read from the data, not from the text of the source: active = inhibition above about 30%; inconclusive = mostly about 10% to 28%; inactive = weaker than that. Many of the other results were omitted from the sample, so actives are more common in it than they were.

Each compound was assayed against Interleukin-1 receptor-like 1 (Homo sapiens) (UniProt Q01638) (assay: blocks human ST2 binding to IL-33, primary screen, biochemical, AlphaLISA (AID 1259354)). Details: AlphaLISA ST2-Fc/biotin-IL-33 interaction, 1 h; at 17 µM, hits give high values.
Interleukin-1 receptor-like 1 (Homo sapiens), sequence (Q01638 whole entry, looked up): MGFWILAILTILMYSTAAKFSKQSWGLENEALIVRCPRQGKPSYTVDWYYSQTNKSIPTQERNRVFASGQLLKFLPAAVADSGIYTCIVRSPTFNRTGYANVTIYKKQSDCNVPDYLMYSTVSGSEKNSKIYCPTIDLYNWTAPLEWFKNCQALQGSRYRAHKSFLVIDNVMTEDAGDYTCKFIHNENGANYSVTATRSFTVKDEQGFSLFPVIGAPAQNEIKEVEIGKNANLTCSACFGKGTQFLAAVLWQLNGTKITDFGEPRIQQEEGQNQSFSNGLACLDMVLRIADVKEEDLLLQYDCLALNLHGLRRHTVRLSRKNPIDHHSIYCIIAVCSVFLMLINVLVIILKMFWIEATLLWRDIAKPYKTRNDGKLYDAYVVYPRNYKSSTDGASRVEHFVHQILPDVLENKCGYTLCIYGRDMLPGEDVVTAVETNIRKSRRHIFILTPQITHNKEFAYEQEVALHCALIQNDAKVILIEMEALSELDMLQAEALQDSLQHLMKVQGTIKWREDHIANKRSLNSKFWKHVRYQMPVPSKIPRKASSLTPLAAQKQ

Row | Compound | inhibition
1 | Cc1nn(C(=O)c2ccccc2)c(C)c1Sc1ccccc1 | inactive
2 | CCOc1ccc(NS(=O)(=O)c2ccc(Cl)cc2)cc1 | inactive
3 | CCSc1nnc(NC(=O)Nc2ccc(Cl)cc2)s1 | inactive
4 | O=C(O)c1cccc(N=Cc2nc(-c3ccc(Br)cc3)oc2O)c1 | inactive
5 | CCCOc1ccccc1/C=C1/C(=O)N=C(N)N1C | inactive
6 | N#Cc1c2c(c(-n3ccnc3)n3c1nc1ccccc13)CCC2 | inactive
7 | CCOC(=O)c1sc2nc3n(c(=O)c2c1C)N=C(c1ccccc1)CS3 | inactive
8 | O=[N+]([O-])c1cc(Cl)ccc1N1CCCNCC1 | inactive
9 | COc1ccc(S(=O)(=O)Nc2ccc(Br)cc2)cc1 | inactive
10 | COc1ccc(-c2nc3cc(N=Cc4cccc(OC)c4O)ccc3o2)cc1 | 43% (active)
11 | COc1cc2c(cc1OC)[C@H]1CN3CCc4cc(OC)c(OC)cc4[C@@H]3CN1CC2 | inactive
12 | COc1ccc(-c2csc(=Nc3ccccc3)n2C)cc1 | 59% (active) and 52% (active)
13 | Cc1ccc(N2NC(=O)/C(=C/c3cccc([N+](=O)[O-])c3)C2=O)cc1Cl | inactive
14 | O=C1NC(=O)/C(=C\c2ccc(-c3cccc(Cl)c3)o2)S1 | inactive
15 | CC1=C(C(N)=O)C(c2ccccc2Cl)n2ncnc2N1 (stereo unspecified) | inactive
16 | CCOc1ccc(NC(=O)CSc2nc3c(c(=O)n2-c2ccccc2)SCC3)cc1 | inactive
17 | COc1ccccc1NC(NC(=O)c1cccc(Cl)c1)C(Cl)(Cl)Cl (stereo unspecified) | inactive
18 | CCSc1ncc(CN2CC[C@@H](N(C)CCc3ccccn3)[C@H](O)C2)cn1 | inactive
19 | COc1ccc(C2C(=C(O)c3ccc(Cl)cc3)C(=O)C(=O)N2CCCN(C)C)c(OC)c1 (stereo unspecified) | inactive
20 | Cc1ccc(-n2c(SCC(=O)Nc3ccc([N+](=O)[O-])cc3)nc3c(c2=O)SCC3)cc1 | 36% (active)
21 | Cc1ccncc1C(=O)N1CCC(=O)N(CC2CC2)C(C(C)C)C1 (stereo unspecified) | inactive

Row | Compound | inhibition
22 | CCc1ccc(S(=O)(=O)N=C2C=C(Nc3ccc(OC)cc3)C(=O)c3ccccc32)cc1 | 95% (active)
23 | Cc1cc(C(=O)N(CC2CCN(C3Cc4ccccc4C3)CC2)CC2CCCO2)nc(C)n1 (stereo unspecified) | inactive
24 | COc1ccc(Nc2nc(Cl)nc(NCc3ccco3)n2)cc1 | inactive
25 | COc1c(F)ccc(-c2nc(C(C)C)nn2-c2ccccn2)c1F | inactive
26 | CCCC(=O)c1c(OC)cc(O)c(CC)c1O | inactive
27 | O=C(COc1ccc([N+](=O)[O-])cc1)Nc1ccc(N2CCCC2)cc1 | 60% (active)
28 | CCCOc1ccc(CC(=O)O)cc1OC | inactive
29 | CC(=O)c1ccc(NC(=O)CCC2CCCCC2)cc1 | inactive
30 | O=[N+]([O-])c1cc(Cl)ccc1N1CCN(c2ccc([N+](=O)[O-])c3cccnc23)CC1 | 56% (active)
31 | COc1ccc(/C=C2\SC(=O)N(c3ccc(C)cc3)C2=O)cc1 | inactive
32 | CCN(CC)C(=O)[C@@H]1C[C@H](n2cc(Cn3c(C)nc4ccccc43)nn2)CN1 | inactive
33 | COc1cccc(-c2ncnn2-c2sc3c(c2C#N)CCCCC3)c1 | 65% (active)
34 | O=C(CN1CCOC1=O)NCc1cnn2ccccc12 | inactive
35 | Cc1nc(CC(=O)NCCc2csc(-c3cccnc3)n2)cs1 | inactive
36 | Cn1c(CC2CCNCC2)nnc1SCCOc1ccc(Cl)cc1 | inactive
37 | N=C1S/C(=C\c2ccc(N3CCOCC3)cc2)C(=O)N1c1ccccc1Cl | 31% (active)
38 | CC1CCN(S(=O)(=O)c2ccc(Cl)c(C(=O)Nc3ccccc3[N+](=O)[O-])c2)CC1 | 34% (active)
39 | Cc1cc(NC(=O)C(NS(=O)(=O)c2cccs2)C(C)C)ccc1Br (stereo unspecified) | inactive
40 | COc1ccc(N2CN=c3s/c(=C/c4ccc([N+](=O)[O-])cc4)c(=O)n3C2)cc1 | inactive
41 | COc1cc(/C=C2\C(=O)Nc3ccc(Br)cc32)ccc1O | inactive
42 | CCOc1ccc(S(=O)(=O)N=C2C=C(Nc3ccc(C)cc3)C(=O)c3ccccc32)cc1 | 91% (active)

Row | Compound | inhibition
43 | FC(F)(F)c1ccnc(NCc2cccnc2-n2ccnc2)c1 | inactive
44 | Cc1ccc(C(=O)N2N=C(c3ccccc3)CC2c2ccccc2)cc1 (stereo unspecified) | inactive
45 | CC(CN1CCN(C)C2(CCN(C(=O)c3ccco3)CC2)C1)c1ccccc1 (stereo unspecified) | 30% (active)
46 | O=C(CN1CCN(Cc2ccc(F)cc2)C1=O)NCC1CCCO1 (stereo unspecified) | inactive
47 | CN(Cc1ccccc1)C(=O)CN(C)S(=O)(=O)c1ccc(Cl)cc1 | inactive
48 | O=C(Nc1c(-c2ccc(F)cc2)nc2ccccn12)c1cccc(F)c1 | inactive
49 | CC1CCN(S(=O)(=O)c2ccc(Cl)c(S(=O)(=O)N3CCC(C)CC3)c2)CC1 | inactive
50 | O=C(Nc1ccc([N+](=O)[O-])cc1)c1ccc(Br)cc1 | inactive
51 | COc1ccc(C2=NN(C(C)=O)C(c3cc(OC)ccc3OC)C2)cc1 (stereo unspecified) | inactive
52 | O=c1c2c(nc(SCc3ccccc3)n1-c1ccc(Br)cc1)CCS2 | inactive
53 | Cc1cc2oc(=O)cc(CN(C)C(C)c3ccon3)c2cc1C (stereo unspecified) | inactive
54 | N#C/C(=C/c1ccc2c(c1)OCO2)c1nc(-c2cccc(Br)c2)cs1 | 30% (active)
55 | Cc1nn(-c2ccccn2)c2c1C(=O)/C(=C/Nc1cccc(C(F)(F)F)c1)CC2 | 35% (active)
56 | Cc1ccc(N2NC(=O)/C(=C/c3ccc4c(c3)OCO4)C2=O)cc1Cl | inactive
57 | CCOc1ccc(C(C)=O)cc1N1C(=O)C2C3C=CC(CC3)C2C1=O (stereo unspecified) | inactive
58 | CC(C)(C)NS(=O)(=O)c1ccc2c(c1)C(=O)c1cc(S(=O)(=O)NC(C)(C)C)ccc1-2 | inactive
59 | Fc1cccc(CC2CN(Cc3cn[nH]c3-c3ccccc3)CCO2)c1 (stereo unspecified) | inactive
60 | CCOc1ccc(NS(=O)(=O)c2ccc(NC(=O)c3ccccc3Br)cc2)cc1 | inactive
61 | O=C(CCN1C(=O)c2ccccc2C1=O)Nc1cccc(C(F)(F)F)c1 | inactive
62 | COc1cccc(-c2c(C#N)c(N)n3c(nc4ccccc43)c2C#N)c1 | inactive
63 | Cc1ccc(NC(=O)c2ccc(Br)o2)c(C)c1 | inactive

Row | Compound | inhibition
64 | Clc1ccc(OCCCCN2CCOCC2)c(Br)c1 | inactive
65 | N#CC(c1ccco1)N1CCN(C(C#N)c2ccco2)CC1 (stereo unspecified) | inactive
66 | COc1cc(OC)cc(C(=O)N2c3ccccc3Sc3ccccc32)c1 | inactive
67 | COc1ccc(N2CCN(Cc3ccc(Br)s3)CC2)cc1 | 39% (active)
68 | CC(C)CN(CC(C)C)S(=O)(=O)c1ccc(C(=O)Nc2sc3c(c2C#N)CCC3)cc1 | inactive
69 | O=[N+]([O-])c1ccc(CN2CCN(Cc3ccccc3)CC2)s1 | inactive
70 | CN(Cc1ncc[nH]1)C(=O)C1CCN(Cc2ccco2)CC1 | inactive
71 | COc1ccc(Cl)cc1C(=O)N1CCN(c2cccc(Cl)c2)CC1 | inactive
72 | CCOc1ccc(Cn2c(CNS(=O)(=O)c3cnn(C(F)F)c3C)nc3cccnc32)cc1 | inactive
73 | COCCO[C@H]1[C@H](NC(=O)C(C)C)c2ccccc2C12CCN(C(=O)c1cc(C(C)C)on1)CC2 | inactive
74 | COc1ccc(C2CC(c3ccc(C)cc3)Nc3ncnn32)cc1 (stereo unspecified) | inactive
75 | c1ccc(CSc2ncc(C3NCCc4[nH]cnc43)cn2)cc1 (stereo unspecified) | inactive
76 | CCn1cc(S(=O)(=O)N2CCCC2c2ccccn2)c(C)n1 (stereo unspecified) | inactive
77 | CCOCCCNC(=O)c1oc2ccc(S(=O)(=O)N3CCC(C)CC3)cc2c1C | inactive
78 | O=C(CSC1=Nc2ccccc2C2=NC(Cc3ccccc3)C(=O)N12)NC1CCCCC1 (stereo unspecified) | inactive
79 | COc1ccccc1C(=O)Nc1ccc2c(c1)NC(=O)CC2c1ncc[nH]1 (stereo unspecified) | inactive
80 | CC(=O)C1=C(C)OC(N)=C(C#N)C1c1ccccc1 (stereo unspecified) | inactive
81 | O=C(Nc1ccc2c(c1)OCCO2)c1cc2cc3ccc(Cl)cc3nc2o1 | 47% (active)
